The record followed here is PubChem BioAssay (NCATS).

Results filed as inconclusive are left out. Calls of active or inactive are those of the source. Calls come from the whole dose curve; as a rule, active = well fitted curve in the direction sought with a large enough effect; inconclusive = small, poorly fitted or top-dose-only effect, or another doubt; inactive = no such curve, though single readings can be large; an effect the other way counts as inactive or inconclusive.

Test [1] addresses Rap guanine nucleotide exchange factor 3 (Homo sapiens) (UniProt O95398). The test can be described thus: Confirmatory qHTS for antagonist of cAMP-regulated guanine nucleotide exchange factor 3 (EPAC1) (AID 1645880). Note: nearly all actives have a fitted effect of over 55% in size. Note: potency is the fitted concentration of half-maximal effect. An outline of the steps:
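Nucleotide exchange uses 100 nM EPAC1, 250 nM RAP1B-BODIPY-GDP and 50 uM GDP, with compounds in a concentration-titration series. After 5 min at room temperature, fluorescence (480 nm ex/540 nm em) is read every 5 min for 30 min. Data are normalized to control ATA and DMSO.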
A general note: Quantitative high-throughput screening tests each substance at several concentrations.

Test [2] shares this target. The test can be described thus: Confirmatory qHTS for agonist of cAMP-regulated guanine nucleotide exchange factor 3 (EPAC1) (AID 1645881).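 For activation: EPAC1 catalysed release of BODIPY-GDP from Rap1B seen as fluorescence loss; 100% = effect of cAMP agonist control.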 Note: nearly all actives have a fitted effect of over 75% in size. Note: potency is the fitted concentration of half-maximal effect.
The target in test [3] is Rap guanine nucleotide exchange factor 4 (Homo sapiens) (UniProt Q8WZA2). The test can be described thus: Confirmatory qHTS for agonist of cAMP-regulated guanine nucleotide exchange factor 4 (EPAC2) (AID 1645884). For activation: % is set by controls: 0 for no effect and ±100 for the full control effect.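 Note: nucleotide exchange releases bodipy-GDP from Rap1 and this lowers its fluorescence; nearly all actives have a fitted effect of over 65% in size.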 Note: potency is the fitted concentration of half-maximal effect.
Sequence of Rap guanine nucleotide exchange factor 4 (Homo sapiens) (Q8WZA2 whole entry, looked up): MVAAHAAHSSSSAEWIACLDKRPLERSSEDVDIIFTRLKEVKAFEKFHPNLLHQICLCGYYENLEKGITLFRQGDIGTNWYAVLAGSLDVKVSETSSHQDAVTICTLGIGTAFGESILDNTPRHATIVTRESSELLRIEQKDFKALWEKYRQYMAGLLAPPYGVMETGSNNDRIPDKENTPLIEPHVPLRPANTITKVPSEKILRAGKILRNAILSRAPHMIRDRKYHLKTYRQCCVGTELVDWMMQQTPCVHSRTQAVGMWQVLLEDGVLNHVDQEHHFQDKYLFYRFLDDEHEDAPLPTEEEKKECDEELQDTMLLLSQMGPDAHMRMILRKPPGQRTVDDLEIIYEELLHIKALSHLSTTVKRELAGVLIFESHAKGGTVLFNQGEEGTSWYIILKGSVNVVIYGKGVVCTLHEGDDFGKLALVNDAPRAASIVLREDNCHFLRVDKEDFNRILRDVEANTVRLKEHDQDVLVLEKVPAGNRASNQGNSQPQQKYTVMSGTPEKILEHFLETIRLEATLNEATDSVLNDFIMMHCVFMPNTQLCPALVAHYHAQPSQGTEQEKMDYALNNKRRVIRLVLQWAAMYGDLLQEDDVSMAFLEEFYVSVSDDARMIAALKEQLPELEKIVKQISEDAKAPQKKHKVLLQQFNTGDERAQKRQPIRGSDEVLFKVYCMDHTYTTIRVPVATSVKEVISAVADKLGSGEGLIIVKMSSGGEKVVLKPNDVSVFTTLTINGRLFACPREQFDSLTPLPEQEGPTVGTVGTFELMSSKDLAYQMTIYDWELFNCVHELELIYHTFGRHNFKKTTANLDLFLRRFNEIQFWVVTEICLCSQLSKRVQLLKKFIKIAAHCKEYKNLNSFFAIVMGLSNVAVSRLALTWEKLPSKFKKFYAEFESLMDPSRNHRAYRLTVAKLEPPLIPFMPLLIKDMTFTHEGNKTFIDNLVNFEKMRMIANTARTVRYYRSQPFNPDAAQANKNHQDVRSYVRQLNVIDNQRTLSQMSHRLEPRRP
Test [4] shares this target. Description: Confirmatory qHTS for antagonist of cAMP-regulated guanine nucleotide exchange factor 4 (EPAC2) (AID 1645885). For activity change, negative = inhibition: % is set by controls: 0 for no effect and ±100 for the full control effect. Note: nearly all actives have a fitted effect of over 25% in size. Note: potency is the fitted concentration of half-maximal effect.
Test [5] addresses Rap guanine nucleotide exchange factor 3 (Homo sapiens) (UniProt O95398). Description: Counterscreen qHTS for antagonist of cAMP-regulated guanine nucleotide exchange factor 3 (EPAC1) (AID 1645888).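 Note: fluorescence loss as bound BODIPY-GDP is released from Rap1B; % of control where 0% means no effect.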 The method, boiled down:
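Rap1B–BODIPY-GDP (250 nM) with 50 uM GDP; compounds pin-transferred to 9.74 nM–152 uM final (activator) or from 7.32 nM upwards (inhibitor). Fluorescence Ex/Em 480/540 nm read at 5 and 30 min, then after adding cAMP or buffer, at room temperature.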
(The purpose of a counterscreen is to sort out artefacts and off-target activity.)

Sequence of Rap guanine nucleotide exchange factor 3 (Homo sapiens) (O95398 whole entry, looked up): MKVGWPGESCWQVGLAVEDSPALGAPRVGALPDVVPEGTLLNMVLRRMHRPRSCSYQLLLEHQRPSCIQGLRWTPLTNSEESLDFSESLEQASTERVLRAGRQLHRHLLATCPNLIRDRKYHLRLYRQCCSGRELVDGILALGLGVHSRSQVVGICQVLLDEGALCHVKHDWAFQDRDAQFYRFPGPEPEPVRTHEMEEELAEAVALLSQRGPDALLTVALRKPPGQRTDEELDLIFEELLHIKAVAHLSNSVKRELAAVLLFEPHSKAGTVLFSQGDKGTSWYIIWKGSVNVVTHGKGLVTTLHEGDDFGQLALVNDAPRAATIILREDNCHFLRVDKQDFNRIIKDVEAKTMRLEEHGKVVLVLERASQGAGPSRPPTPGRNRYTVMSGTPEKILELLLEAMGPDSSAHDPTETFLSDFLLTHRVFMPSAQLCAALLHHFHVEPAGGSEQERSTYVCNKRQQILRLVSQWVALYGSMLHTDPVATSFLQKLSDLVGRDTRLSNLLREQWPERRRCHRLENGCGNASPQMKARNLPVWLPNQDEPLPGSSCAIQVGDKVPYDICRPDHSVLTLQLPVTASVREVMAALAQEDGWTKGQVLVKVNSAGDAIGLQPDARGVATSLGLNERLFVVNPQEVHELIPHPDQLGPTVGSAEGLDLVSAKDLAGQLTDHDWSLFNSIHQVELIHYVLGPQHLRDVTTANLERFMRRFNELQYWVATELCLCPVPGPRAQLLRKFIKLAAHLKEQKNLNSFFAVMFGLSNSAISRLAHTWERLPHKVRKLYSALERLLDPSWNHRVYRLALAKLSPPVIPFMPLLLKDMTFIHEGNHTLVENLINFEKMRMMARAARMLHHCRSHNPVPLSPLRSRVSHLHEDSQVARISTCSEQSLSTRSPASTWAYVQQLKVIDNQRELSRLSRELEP

Regarding `CCCN1CCN(S(=O)(=O)c2ccc3c(c2)NC(=O)C(C)C(=O)N3)CC1` (stereo not given), the Potency entry in test [1], in test [2], in test [3], in test [4] and in test [5] was “inactive” throughout.

`CCOc1ccc(S(=O)(=O)N2CCCCC2)c2ccccc12`: the Potency result in test [1], in test [2], in test [3], in test [4] and in test [5] was “inactive” throughout.

For the molecule `CCOc1cc(/C=C2\C(=N)N3N=C(S(C)(=O)=O)SC3=NC2=O)ccc1OCCOc1cccc(OC)c1`, the Potency in test [1] was 19 µM (active). For the same molecule, the Potency result in test [2], in test [3], in test [4] and in test [5] was “inactive” throughout.

As to `CCOC(=O)c1ccccc1-c1csc(NS(=O)(=O)c2ccc(Cl)cc2)n1`, the Potency in test [1] was 31.6 µM (active). Moreover, the Potency entry in test [2] and in test [4] was “inactive” each time. For the same molecule, the activation in test [3] is 4% [at 17.1 µM, percent relative to cAMP agonist control] (inactive). Also, the activity change, negative = inhibition in test [5] was -28.7% [at 30.8 µM] (inactive).

On to `Cc1ccc(S(=O)(=O)Nc2ccccc2C=Nc2cccc(C)c2C)cc1`, for which the Potency result in test [1], in test [2], in test [3], in test [4] and in test [5] was “inactive” each time.

With `COc1ccc(OCc2nc3ccccc3n2Cc2ccccc2Cl)cc1`, the Potency result in test [1], in test [2], in test [3], in test [4] and in test [5] was “inactive” in each case.

As to `CC1CN(C(=O)N2CCOCC2)CCN1C(=O)N1CCOCC1` (stereo not given), the Potency entry in test [1], in test [2], in test [3], in test [4] and in test [5] was “inactive” each time.

Take `CN(C)CC/C=C1/c2ccccc2Sc2c(O)cc(Cl)cc21`: the Potency entry in test [1], in test [2], in test [3], in test [4] and in test [5] was “inactive” each time.

Take `COc1ccc2oc(C(=O)CCC(=O)O)c(N)c2c1`: the Potency entry in test [1], in test [2] and in test [4] was “inactive” each time. Also, the activation in test [3] was 0% [at 17.1 µM, percent relative to cAMP agonist control] (inactive). Further, in test [5], the activity change, negative = inhibition is 3.66% [at 30.8 µM] (inactive).

`O=C(Cc1c(Cl)cccc1Cl)Nc1ccncc1`: the Potency result in test [1], in test [2] and in test [4] was “inactive” in each case. Further, the activation in test [3] is 13.7% [at 17.1 µM, percent relative to cAMP agonist control] (inactive). Besides, the activity change, negative = inhibition in test [5] is 2.85% [at 30.8 µM] (inactive).

Turning to `Cc1ccc(-n2nc(C(=O)N(C)c3ccc(C)c(C)c3)c3c4ccccc4n(C)c3c2=O)cc1`, the Potency result in test [1], in test [2], in test [3] and in test [5] was “inactive” throughout. The outcome in test [4] was “inactive [at 12.7 µM]”.

Regarding `CCCC(=O)O[C@@H]1C[C@@H](C)N(C(=O)c2ccccc2)c2ccc(C)cc21`, the Potency result in test [1], in test [2], in test [3], in test [4] and in test [5] was “inactive” in each case.

Regarding `Cc1[nH]c2ccccc2c1C(c1ccccc1)c1cccs1` (stereo not given), the Potency entry in test [1], in test [2], in test [3], in test [4] and in test [5] was “inactive” each time.

`Cc1cc(Nc2cccc(C(F)(F)F)c2)nc2ccc(NC(=O)c3ccc(N(C)C)cc3)cc12`: the Potency entry in test [1], in test [2], in test [3], in test [4] and in test [5] was “inactive” throughout.

For the molecule `CNc1nc(-c2ccc(OC)cc2)c(-c2ccc(OC)cc2)s1`, the Potency entry in test [1], in test [2], in test [3] and in test [5] was “inactive” throughout. Also, the Potency in test [4] is 23.9 µM (active).

For `Cc1ccc(-n2c(SCC(=O)N/N=C/c3ccccc3C(=O)O)nnc2-c2ccc(Cl)cc2)cc1`, the Potency entry in test [1], in test [2], in test [3], in test [4] and in test [5] was “inactive” in each case.

In the case of `Cc1ccc(S(=O)(=O)N2CCN(CC(=O)Nc3ccccc3C(=O)NC3CC3)CC2)cc1`, the Potency entry in test [1], in test [2] and in test [4] was “inactive” in each case. In test [3], the activation is 6.96% [at 17.1 µM, percent relative to cAMP agonist control] (inactive). Also, the activity change, negative = inhibition in test [5] was -3.04% [at 30.8 µM] (inactive).

As for `COc1cccc(CN2C(=O)C3(SCC(=O)N3c3ccc(F)cc3)c3ccccc32)c1` (stereo not given), the Potency entry in test [1], in test [2], in test [3], in test [4] and in test [5] was “inactive” each time.

`Cc1cc(/C=N/NC(N)=S)c(O)c(/C=N/NC(N)=S)c1`: the Potency entry in test [1], in test [4] and in test [5] was “inactive” each time. In addition, the results for the Potency in test [2] and in test [3] were 44.7 µM (active) and 50.1 µM (active), respectively.

For `COc1ccccc1C(=O)Nc1ccccc1C(=O)OCc1cc(=O)n2c(C)csc2n1`, the Potency entry in test [1], in test [2], in test [3], in test [4] and in test [5] was “inactive” each time.

On to `O=C(Cn1cc(SCc2ccc(Cl)cc2)c2ccccc21)N1CCCC1`, for which the Potency result in test [1], in test [2], in test [3], in test [4] and in test [5] was “inactive” throughout.

In the case of `O=C(Nc1cccs1)Nc1ccccc1Cl`, the Potency entry in test [1], in test [2] and in test [4] was “inactive” throughout. Also, the activation in test [3] was 6.52% [at 17.1 µM, percent relative to cAMP agonist control] (inactive). Further, the activity change, negative = inhibition in test [5] is 6.73% [at 30.8 µM] (inactive).

Consider `COC(=O)c1ccc2nc(C3CCCCC3)c(Cc3cccc(F)c3)n2c1`, for which the Potency result in test [1], in test [2], in test [3], in test [4] and in test [5] was “inactive” throughout.

Turning to `Cc1ccc(-c2cc([C@H]3[C@@H]4C=CCC[C@@]4(C)C(=O)N3Cc3ccccc3)ccc2F)cc1`, the Potency entry in test [1], in test [2] and in test [4] was “inactive” in each case. Also, the activation in test [3] is -2.1% [at 17.1 µM, percent relative to cAMP agonist control] (inactive). The activity change, negative = inhibition in test [5] was -9.39% [at 30.8 µM] (inactive).

As for `CCOc1ccc(C(=O)NCC(=O)NCC(c2ccco2)N2CCCCC2)cc1OCC` (stereo not given), the Potency entry in test [1], in test [2] and in test [4] was “inactive” throughout. Further, the activation in test [3] is -0.0767% [at 17.1 µM, percent relative to cAMP agonist control] (inactive). The activity change, negative = inhibition in test [5] was -4.11% [at 30.8 µM] (inactive).

Regarding `O=C(c1ccco1)N(CCC(c1ccccc1)c1ccco1)Cc1ccco1` (stereo not given), the Potency in test [1] was 75.7 µM (active). The Potency result in test [2], in test [3], in test [4] and in test [5] was “inactive” in each case.

`O=C1NN(c2ccccc2)C(=O)/C1=C\c1coc2ccc(O)cc2c1=O`: the Potency in test [1] is 21.3 µM (active). The Potency result in test [2], in test [3], in test [4] and in test [5] was “inactive” throughout.

In the case of `O=C1Nc2ccccc2SC1c1ccccc1` (stereo not given), the Potency entry in test [1], in test [2] and in test [4] was “inactive” each time. Further, in test [3], the activation is 3.23% [at 17.1 µM, percent relative to cAMP agonist control] (inactive). Moreover, the activity change, negative = inhibition in test [5] is -15.7% [at 30.8 µM] (inactive).

Regarding `CC(CCc1ccccc1)NC(=O)C1CCN(C(=O)c2sccc2-n2cccc2)CC1` (stereo not given), the Potency result in test [1], in test [2], in test [3], in test [4] and in test [5] was “inactive” each time.

As to `CCOc1cc(CNc2ccc(O)cc2)cc(Br)c1OCc1ccccc1`, in test [1], the Potency is 75.7 µM (active). Moreover, the Potency entry in test [2], in test [3] and in test [5] was “inactive” throughout. Besides, the outcome in test [4] is “inactive [at 12.7 µM]”.

On to `CCOC(=O)c1ccc(N2C(=O)c3n[nH]c(-c4ccco4)c3C2c2ccccc2OC)cc1` (stereo not given), for which the Potency in test [1] was 75.7 µM (active). Further, the Potency entry in test [2], in test [3], in test [4] and in test [5] was “inactive” each time.

Regarding `COc1ccc(Cl)cc1N1C(=O)C2CCCN2C1c1ccccc1F` (stereo not given), the Potency result in test [1], in test [2], in test [3], in test [4] and in test [5] was “inactive” throughout.

In the case of `COc1cc2cnc(-c3ccccc3)c(C(=O)c3ccc(F)cc3)c2cc1OC`, the Potency result in test [1], in test [2] and in test [4] was “inactive” in each case. The activation in test [3] was 4.26% [at 17.1 µM, percent relative to cAMP agonist control] (inactive). The activity change, negative = inhibition in test [5] is -6.2% [at 30.8 µM] (inactive).

Regarding `COC(=O)c1cc(NC(=O)CC2C(=O)OCCN2Cc2ccccc2)cc(C(=O)OC)c1` (stereo not given), the Potency entry in test [1], in test [2], in test [3], in test [4] and in test [5] was “inactive” each time.

Consider `Cn1c(SCc2c(Cl)cccc2Cl)nnc1-c1ccc2nonc2c1`, for which the Potency result in test [1], in test [2] and in test [4] was “inactive” in each case. Also, the activation in test [3] was 10.1% [at 17.1 µM, percent relative to cAMP agonist control] (inactive). The activity change, negative = inhibition in test [5] was -10.9% [at 30.8 µM] (inactive).

Consider `COc1ccccc1C(=O)NC(=O)Cn1nc(C)c([N+](=O)[O-])c1C`, for which the Potency result in test [1], in test [2] and in test [4] was “inactive” in each case. The activation in test [3] was 4.27% [at 17.1 µM, percent relative to cAMP agonist control] (inactive). The activity change, negative = inhibition in test [5] is 11.7% [at 30.8 µM] (inactive).

For `O=C(NCc1ccccc1)c1ccc2nc(-c3ccco3)c(-c3ccco3)nc2c1`, the Potency in test [1] is 16.9 µM (active). Also, the Potency result in test [2], in test [3], in test [4] and in test [5] was “inactive” in each case.
